Mito fusion yeast = inhibitors of mitochondrial division or activators of mitochondrial fusion | S. cerevisiae fusion-defective mutant growth rescue, CellTiterGlo 48 h | Potency, µM (series often up to 46.1 µM), inactives show at the highest dose growth rescue (activation), most hits filed as activators | 320,000 tested, 0.23% active; further: % of control where 0% means no effect; nearly all actives have a fitted effect of over 45% in size
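Compounds are tested for their ability to restore growth of mitochondrial fusion-defective yeast strains at non-permissive 37C in YPEG medium over 48 hours. Viability is quantified by luciferase luminescence.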
Gal4-VP16 FLuc = Gal4-VP16 reporter inhibition counter-screen. Potency, µM (doses to about 53.6 µM), inactives show at the top dose activity, negative = inhibition, most hits filed as inhibitors. Drosophila S2 Gal4-VP16 UAS-luciferase, luminescence, 20 h. 310,000 tested, 3.5% active;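 further: Gal4-VP16 expression switched on by copper sulfate through the metallothionein promoter; on the % scale 0 is the no-effect control and ±100 the full control effect; nearly all actives have a fitted effect of over 50% in size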
RORgamma inh = inhibitors of mouse ROR gamma transcriptional activity. 310,000 tested, 5.4% active. Potency, µM (titrated, usually from 53.6 µM), for the others: at the highest dose activity change, negative = inhibition, usual class: inhibitors. AID 2551. Drosophila S2 Gal4-RORgamma UAS-luciferase reporter, 20 h. P51450; further: on the % scale 0 is the no-effect control and ±100 the full control effect; nearly all actives have a fitted effect of over 60% in size
Target sequence (P51450 whole entry, looked up, the tested form may be a part): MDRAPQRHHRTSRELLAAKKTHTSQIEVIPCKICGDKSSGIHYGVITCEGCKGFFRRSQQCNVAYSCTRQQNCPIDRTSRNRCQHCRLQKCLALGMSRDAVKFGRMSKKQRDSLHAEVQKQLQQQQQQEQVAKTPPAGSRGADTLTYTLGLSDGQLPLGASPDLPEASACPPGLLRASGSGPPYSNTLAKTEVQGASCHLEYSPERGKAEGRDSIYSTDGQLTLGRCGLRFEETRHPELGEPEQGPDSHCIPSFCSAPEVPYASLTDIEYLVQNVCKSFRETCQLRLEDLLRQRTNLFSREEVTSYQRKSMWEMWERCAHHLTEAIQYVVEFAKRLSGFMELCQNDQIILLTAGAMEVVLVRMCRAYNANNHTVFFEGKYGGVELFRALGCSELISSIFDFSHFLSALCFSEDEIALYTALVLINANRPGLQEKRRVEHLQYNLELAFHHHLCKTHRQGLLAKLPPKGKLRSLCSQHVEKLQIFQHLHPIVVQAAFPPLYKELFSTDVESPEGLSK
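In this cell-based reporter format, copper sulfate (700 uM final) drives Gal4–ROR gamma fusion expression from a metallothionein promoter in Drosophila Schneider cells; compounds preincubated 1 hr, reporter read after 20 hr at ambient temperature.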
a7 integrin act = activators of alpha7 integrin expression for muscular dystrophy. Potency, µM (titrated, usually from 38.3 µM), for inactives: at the highest dose activation, most hits filed as activators. alpha7betagal myoblasts, beta-gal FDG fluorescence, 48 h. 350,000 tested, 0.064% active;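 further: 100% = response of the positive control SU9516; nearly all actives have a fitted effect of over 60% in size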
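Alpha7betagal+/- myoblasts (passage 13) were plated 16-24 hr, then exposed to compounds (1:260 dilution of DMSO stock) for 48 hours at 37C. After MPER lysis, β-galactosidase reporter activity was read as FDG fluorescence (ex 480/em 540) after 30 minutes.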
Chronic BCR inh = blocks chronic active B-cell receptor signaling | ABC-DLBCL IkBa-CBG/CBR reporter, luminescence ratio, 4 h | Potency, µM (doses to about 46.1 µM), for inactives: at the top dose activity change, negative = inhibition, most hits filed as inhibitors | 340,000 tested, 0.05% active | AID 493014; active means well fitted inhibition curve with a large enough effect in the signal ratio, with a control signal flat, not every such curve was filed as active; inconclusive means small, poorly fitted or top-dose-only effect, or effect the other way, or a change in a side signal; the % refers to the signal ratio;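 further: plate controls were basal doxycycline-induced cells for no effect and cells given 10 µM MG132 for full effect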
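Compounds up to 46 uM were incubated four hours with TMD8 cells whose green CBG68 luciferase is fused to IkappaBalpha; red CBR luminescence normalised the signal, and concentration-effect curves were fitted to fusion, red and ratio data.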
uPA surface inh = inhibitors of cell surface uPA generation; cell surface uPA generation assay, qHTS; 330,000 tested, 0.31% active; AID 540303; Potency, µM (doses to about 38.3 µM), inactives show at the top dose activity change, negative = inhibition, actives largely listed as inhibitors; active means well fitted inhibition curve with a large enough effect; inconclusive means small, poorly fitted or top-dose-only effect; inactive means no such curve, though single readings can be large or run the other way; tested in mouse RAW 264.7 cells; further: on the % scale 0 is the no-effect control and ±100 the full control effect; nearly all actives have a fitted effect of over 55% in size
Active calls of the source: *; ? = inconclusive; nt = no result given; [ ] = dose if it differs, or a comment. Shown are actives, neighbours in structure and some others; about 5.5% of the full set was active somewhere. Unless noted, the call rests on the fitted dose curve; in most records, active means well fitted curve in the direction sought with a large enough effect; inconclusive means small, poorly fitted or top-dose-only effect, or another doubt; inactive means no such curve, though single readings can be large; an effect the other way counts as inactive or inconclusive. Potency means the concentration at half of the fitted maximal effect.

SMILES	Mito fusion yeast	Gal4-VP16 FLuc	RORgamma inh	a7 integrin act	Chronic BCR inh	uPA surface inh
Cc1ccc(-n2c(C)n[nH]c2=S)cc1C	-4%	?	11µM*	19%	3%	1%
COc1ccc(OC)c(/C=C2\S/C(=N/NC(=O)c3ccc4ccccc4c3)NC2=O)c1	9%	?	1.4µM*	20%	?	-1%
N#C/C(=C\c1ccc(-c2ccc(F)cc2)o1)C(=O)Nc1nc(-c2cccs2)cs1	-1%	1%	21%	-7%	15%	3%
Cc1ccc2c(c1)-c1c(ssc1=S)C(C)(C)N2C(=O)CSC1=NCCS1	29%	-6%	?	8%	1%	nt
Cc1cc(C(=O)N/N=C\c2cc(C(C)(C)C)c(O)c(C(C)(C)C)c2)n[nH]1	-2%	3.5µM*	6.3µM*	-5%	?	-3%
O=C(Oc1ccc[nH]c1=O)c1ccc(F)cc1	nt	nt	nt	-22%	nt	nt
COc1cnc(-c2ccccn2)nc1Sc1ccc(Cl)cc1	-8%	5.6µM*	5.6µM*	30%[7.66 µM]	3%	2%
COc1ccc(/C=C/C(=O)NC(=S)N2CCN(c3ccccn3)CC2)cc1OC	-4%	11µM*	3.2µM*	-11%	-24%	-10%
N=C(N)SCCc1ccc(OCc2ccc([N+](=O)[O-])cc2)cc1	nt	-22%	-29%	nt	nt	nt
Cc1ccc(NC(=S)NNC(C)(C)C)cc1	-6%	0.25µM*	?	-25%	?	-1%
CCOc1ccc(S(=O)(=O)NCc2cccnc2)cc1C(C)C	-1%	-8%	?	-28%	-7%	-4%
COc1ccccc1NC(=S)NC(=O)c1ccc(-c2ccc(Cl)cc2)o1	-4%	?	1.8µM*	-17%	0%	-21%
C=CCCC(=O)Nc1nc(C)c(-c2csc(Nc3ccccc3OC)n2)s1	4%	-10%	30%	-23%	?	3.5µM*
CCCn1c(-c2ccc(F)cc2)nc2c(N3CCN(Cc4nc(OC)cc(OC)n4)CC3)nc(C)nc21	nt	6%	-9%	nt	nt	nt
CCCCCCCC/C=C\CCCCCCCCN	nt	-15%	13%	nt	nt	nt
CCN(CC)c1ccc(NC(=S)NC(=O)c2cccs2)cc1	1%	5µM*	3.2µM*	2%	?	-9%
CCN(C(=O)CC(C)C)c1nnc(Cn2nnc3ccccc32)s1	1%	?	18%	7%	-1%	2%
Cc1ccc(CSCc2ccc(C(=O)NCCc3ccc(Cl)cc3)o2)cc1	nt	nt	nt	nt	-6%	nt
CCCc1cc(C(=O)NNC(=S)NCc2ccccc2)cs1	21%	?	4.5µM*	5%	nt	nt
Cc1ccc(C)c(-c2csc(NC(=O)c3cnccn3)n2)c1	-2%	1.3µM*	0.5µM*	22%	?	nt
O=C(CN1C(=O)c2ccccc2S1(=O)=O)c1ccc(F)cc1	-3%	5µM*	7.9µM*	8%	-3%	?
NC(=S)N/N=C/c1cccc(Br)c1	5%	?	5.6µM*	-10%	-18%	-6%
COc1cc2c(cc1OC)C1CCC3=C([C@H](C)OC3=O)N1CC2 (stereo not given in full)	nt	1%	-29%	nt	nt	nt
CCCCc1ccc(NC(=S)N2CCN(c3ncccn3)CC2)cc1	-11%	?	4.5µM*	-13%	1%	1%
CCn1c(COc2ccc(Cl)cc2)nnc1SCC(=O)Nc1ccc2c(c1)OCO2	2%	-6%	-7%	49%	-1%	1%
SMILES	Mito fusion yeast	Gal4-VP16 FLuc	RORgamma inh	a7 integrin act	Chronic BCR inh	uPA surface inh
CC(NCc1ccc(OCc2ccc(Cl)cc2)cc1)C(O)c1ccccc1 (stereo not given)	-2%	?	35µM*	-77%	-9%	-2%
C/C=C1/NN(CCCN2CCN(c3cccc(Cl)c3)CC2)C(=O)N1CCOc1ccccc1	nt	-4%	21%	nt	nt	nt
CCOc1ccc(CCN2C(=O)C3C4C=CC(C4)C3C2=O)cc1OCC (stereo not given)	-10%	-3%	?	-14%	1%	3%
N#Cc1ccccc1Cn1cc(/C=C/[N+](=O)[O-])c2ccccc21	-7%	20µM*	?	-34%	?	-16%
COc1ccc(-c2nn(-c3ccccc3)cc2/C=N/Nc2cccc(C(=O)O)c2)cc1	2%	-3%	?	-18%	0%	-5%
NC(=O)SCC(=O)Nc1cccc(Cl)c1	6%	?	10µM*	11%	-3%	5%
COc1cc(/C=C/c2ccc3cccc(O)c3n2)cc(OC)c1OC	30%	?	?	-70%	?	-2%
COc1cc(/C=C(\C#N)C(N)=O)ccc1OCc1c(C)no[n+]1[O-]	-3%	6%	22%	-27%	-2%	-11%
CCOC(=O)N1CCN(C(=S)NC(=O)c2c(-c3c(Cl)cccc3Cl)noc2C)CC1	-4%	0.79µM*	0.25µM*	0%	0%	-2%
CCOc1ccc(CNC(=O)Cn2ccc3cc(S(=O)(=O)N4CCCCCC4)ccc32)cc1	-6%	?	21%	16%	0%	1µM*
Cc1ccc(-c2nc3c(c(SCC(=O)Nc4cccc(C(=O)O)c4)n2)Cc2cccc(C)c2O3)cc1	1%	nt	nt	nt	8%	nt
COc1ccc(NC(=O)C2CCN(S(=O)(=O)c3cccs3)CC2)cc1OC	-2%	nt	nt	-19%	3%	-3%
CN(C(=O)c1cc(COc2ccc(F)cc2Cl)on1)C1CCOC1 (stereo not given)	nt	nt	nt	-13%	nt	nt
Cc1cc2c(nc1C)CCCN2C[C@H](C)O/N=C1/[C@H]2O[C@@H]2[C@@H](O)[C@H]2[C@H]1CCn1c(=O)n(-c3ccccc3)c(=O)n12	nt	-5%[10 µM]	-20%[10 µM]	nt	nt	nt
Oc1ccc(NC(=S)Nc2ccc(F)cc2)cc1	2%	-6%	25%	0%	0%	-18%
Cc1ccc(NC(=O)c2cccc(S(=O)(=O)N3CCN(c4ccc(F)cc4)CC3)c2)nc1	-7%	?	22%	-38%	4%	-9%
Cc1ccccc1NC(=O)N1CCC(NC(=O)C2CCCCC2)CC1	3%	-12%	-30%	-14%	6%	1%
CCCCC(=O)NNC(=S)NCc1ccccc1	-2%	-4%	14µM*	27%	5%	2%
O=c1c2ccccc2c(C=NCc2ccccn2)c(O)n1-c1ccccc1Cl	-3%	?	11µM*	-14%	3%	1%
Cc1cccc(CS(=O)(=O)c2ncc(Cl)c(C(=O)NCc3ccc4c(c3)OCO4)n2)c1	-12%	3.2µM*	6.3µM*	-82%	?	?

Source: PubChem BioAssay
